Source: PubChem BioAssay AID1159580 (chemical genetic matrix, 2015)
Out of some 5,500 compounds screened, about 2,000 (36%) were called active. Not shown: some 18% with an inconclusive outcome. Cut-off read from the data, not from the text of the source: active = normalized growth mostly below about 0.91 (no sharp cut-off); inconclusive = no clear call, values can overlap the other calls; inactive = mostly above about 0.92. This is one part of the list.

Test: chemical genetic growth profiling, strain panel (AID 1159580);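 note: tested at 20 µM; growth read once vehicle control cultures reached saturation at 30 °C; 1 = growth at the plate median or of vehicle wells; lower values mean less growth of the strain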
Settings: growth OD

Measured: normalized growth

COc1c2ccoc2nc2c(OC)c(OCC(O)C(C)(C)O)ccc12 (configuration not stated)
inactive: S. cerevisiae deletion strains, locus YJR075W, strain HOC1, stronger effect = lower value 1.07 | S. cerevisiae deletion strains, locus YKL009W, strain mrt4, stronger effect = lower value 0.944 | S. cerevisiae deletion strains, locus YKL068W, stronger effect = lower value 0.978 | S. cerevisiae deletion strains, locus YKL085W, strain MDH1 (second series), stronger effect = lower value 1 | S. cerevisiae deletion strains, locus YKL085W, strain MDH1, stronger effect = lower value 1 | S. cerevisiae deletion strains, locus YKL160W, strain elf1, stronger effect = lower value 1.03 | S. cerevisiae deletion strains, locus YKL190W, strain CNB1, stronger effect = lower value 0.979 | S. cerevisiae deletion strains, locus YKR001C, strain vps1, stronger effect = lower value 0.985 | S. cerevisiae deletion strains, locus YKR026C, strain gcn3, stronger effect = lower value 1.02 | S. cerevisiae deletion strains, locus YKR091W, strain srl3, stronger effect = lower value 1.01 | S. cerevisiae deletion strains, locus YLL001W, strain dnm1, stronger effect = lower value 1.03 | S. cerevisiae deletion strains, locus YLL026W, stronger effect = lower value 1.01 | S. cerevisiae deletion strains, locus YLL041C, strain sdh2, stronger effect = lower value 1.02 | S. cerevisiae deletion strains, locus YLR027C, strain aat2, stronger effect = lower value 1.03 | S. cerevisiae deletion strains, locus YLR039C, strain RIC1, stronger effect = lower value 0.974 | S. cerevisiae deletion strains, locus YLR058C, strain SHM2, stronger effect = lower value 0.991 | S. cerevisiae deletion strains, locus YLR102C, strain apc9, stronger effect = lower value 0.99 | S. cerevisiae deletion strains, locus YLR113W, strain HOG1, stronger effect = lower value 1.03 | S. cerevisiae deletion strains, locus YLR221C, strain rsa3, stronger effect = lower value 1.03 | S. cerevisiae deletion strains, locus YLR258W, strain gsy2, stronger effect = lower value 1.02 | S. cerevisiae deletion strains, locus YLR262C, strain YPT6 (second series), stronger effect = lower value 1.04 | S. cerevisiae deletion strains, locus YLR262C, strain YPT6, stronger effect = lower value 0.938 | S. cerevisiae deletion strains, locus YLR268W, strain sec22, stronger effect = lower value 1.02 | S. cerevisiae deletion strains, locus YLR320W, strain mms22, stronger effect = lower value 1.03 | S. cerevisiae deletion strains, locus YLR330W, strain CHS5, stronger effect = lower value 0.992 | S. cerevisiae deletion strains, locus YLR342W, strain FKS1 (second series), stronger effect = lower value 0.992 | S. cerevisiae deletion strains, locus YLR342W, strain FKS1, stronger effect = lower value 1.02 | S. cerevisiae deletion strains, locus YLR357W, strain rsc2, stronger effect = lower value 1.06 | S. cerevisiae deletion strains, locus YLR370C, strain arc18, stronger effect = lower value 1.01 | S. cerevisiae deletion strains, locus YLR371W, strain rom2, stronger effect = lower value 0.976 | S. cerevisiae deletion strains, locus YLR384C, strain iki3, stronger effect = lower value 1 | S. cerevisiae deletion strains, locus YLR418C, strain cdc73, stronger effect = lower value 1.04 | S. cerevisiae deletion strains, locus YML016C, strain PPZ1, stronger effect = lower value 0.99 | S. cerevisiae deletion strains, locus YML032C, strain rad52, stronger effect = lower value 0.974 | S. cerevisiae deletion strains, locus YML120C, strain ndi1, stronger effect = lower value 1.02 | S. cerevisiae deletion strains, locus YML124C, strain tub3, stronger effect = lower value 0.99 | S. cerevisiae deletion strains, locus YMR058W, strain fet3, stronger effect = lower value 1.03 | S. cerevisiae deletion strains, locus YMR078C, strain ctf18, stronger effect = lower value 0.97 | S. cerevisiae deletion strains, locus YMR125W, strain sto1, stronger effect = lower value 1.04 | S. cerevisiae deletion strains, locus YMR129W, stronger effect = lower value 1.01 | S. cerevisiae deletion strains, locus YMR205C, strain PFK2, stronger effect = lower value 1.04 | S. cerevisiae deletion strains, locus YMR223W, strain ubp8, stronger effect = lower value 0.961 | S. cerevisiae deletion strains, locus YMR231W, strain pep5, stronger effect = lower value 1 | S. cerevisiae deletion strains, locus YMR263W, strain SAP30, stronger effect = lower value 1.01 | S. cerevisiae deletion strains, locus YMR307W, strain GAS1, stronger effect = lower value 0.941 | S. cerevisiae deletion strains, locus YNL067W, strain RPL9B, stronger effect = lower value 1.03 | S. cerevisiae deletion strains, locus YNL071W, strain lat1, stronger effect = lower value 1.02 | S. cerevisiae deletion strains, locus YNL128W, strain TEP1, stronger effect = lower value 1.01 | S. cerevisiae deletion strains, locus YNL153C, strain GIM3, stronger effect = lower value 1.02 | S. cerevisiae deletion strains, locus YNL183C, strain NPR1, stronger effect = lower value 0.985 | S. cerevisiae deletion strains, locus YNL209W, strain ssb2, stronger effect = lower value 1.02 | S. cerevisiae deletion strains, locus YNL233W, strain BNI4, stronger effect = lower value 1.02 | S. cerevisiae deletion strains, locus YNL248C, strain rpa49, stronger effect = lower value 1.02 | S. cerevisiae deletion strains, locus YNL250W, strain rad50, stronger effect = lower value 0.989 | S. cerevisiae deletion strains, locus YNL271C, strain bni1, stronger effect = lower value 0.989 | S. cerevisiae deletion strains, locus YNL298W, strain CLA4, stronger effect = lower value 0.975 | S. cerevisiae deletion strains, locus YNL307C, strain MCK1, stronger effect = lower value 0.976 | S. cerevisiae deletion strains, locus YNL322C, strain KRE1 (second series), stronger effect = lower value 1.03 | S. cerevisiae deletion strains, locus YNL322C, strain KRE1, stronger effect = lower value 0.995 | S. cerevisiae deletion strains, locus YNR049C, strain mso1, stronger effect = lower value 1.02 | S. cerevisiae deletion strains, locus YNR052C, strain pop2, stronger effect = lower value 0.962 | S. cerevisiae deletion strains, locus YOL006C, strain TOP1, stronger effect = lower value 1.01 | S. cerevisiae deletion strains, locus YOL012C, strain htz1 1.86 | S. cerevisiae deletion strains, locus YOL147C, strain pex11, stronger effect = lower value 0.996 | S. cerevisiae deletion strains, locus YOR001W, strain rrp6, stronger effect = lower value 1.02 | S. cerevisiae deletion strains, locus YOR061W, strain CKA2, stronger effect = lower value 0.997 | S. cerevisiae deletion strains, locus YOR069W, strain VPS5, stronger effect = lower value 0.99 | S. cerevisiae deletion strains, locus YOR070C, strain gyp1, stronger effect = lower value 1 | S. cerevisiae deletion strains, locus YOR080W, strain dia2, stronger effect = lower value 0.999 | S. cerevisiae deletion strains, locus YOR083W, strain WHI5, stronger effect = lower value 1.03 | S. cerevisiae deletion strains, locus YOR106W, strain vam3, stronger effect = lower value 1.04 | S. cerevisiae deletion strains, locus YOR136W, strain idh2, stronger effect = lower value 0.982 | S. cerevisiae deletion strains, locus YOR144C, strain elg1, stronger effect = lower value 0.978 | S. cerevisiae deletion strains, locus YOR184W, strain ser1, stronger effect = lower value 0.946 | S. cerevisiae deletion strains, locus YOR231W, strain MKK1, stronger effect = lower value 1.01 | S. cerevisiae deletion strains, locus YOR265W, strain rbl2, stronger effect = lower value 1 | S. cerevisiae deletion strains, locus YOR270C, strain vph1, stronger effect = lower value 1.07 | S. cerevisiae deletion strains, locus YOR290C, strain snf2, stronger effect = lower value 1.02 | S. cerevisiae deletion strains, locus YOR316C, strain cot1, stronger effect = lower value 0.99 | S. cerevisiae deletion strains, locus YPL051W, strain arl3, stronger effect = lower value 1.05 | S. cerevisiae deletion strains, locus YPL055C, strain LGE1, stronger effect = lower value 1.03 | S. cerevisiae deletion strains, locus YPL078C, strain atp4, stronger effect = lower value 1.03 | S. cerevisiae deletion strains, locus YPL106C, strain sse1, stronger effect = lower value 1.02 | S. cerevisiae deletion strains, locus YPL240C, strain hsp82, stronger effect = lower value 1 | S. cerevisiae deletion strains, locus YPL241C, strain CIN2, stronger effect = lower value 0.992 | S. cerevisiae deletion strains, locus YPL256C, strain CLN2, stronger effect = lower value 1.03 | S. cerevisiae deletion strains, locus YPR119W, strain clb2, stronger effect = lower value 0.998 | S. cerevisiae deletion strains, locus YPR141C, strain kar3, stronger effect = lower value 0.995 | S. cerevisiae deletion strains, locus YPR163C, strain tif3, stronger effect = lower value 0.98 | S. cerevisiae deletion strains, locus YPR167C, strain met16, stronger effect = lower value 0.992 | S. cerevisiae deletion strains, strain wtn01, stronger effect = lower value 1.02 | S. cerevisiae strains, strain wild type, stronger effect = lower value 0.996
